USP10 block = inhibitors of human USP10 deubiquitinase. AID 1645856, 2021. purified USP10, Ub-rhodamine fluorescence, 60 min. inhibition, % at 20 µM. actives 1.1% (n = 47,000)
USP28 inh = inhibitors of human USP28 deubiquitinase; Ubiquitin carboxyl-terminal hydrolase 28 (Homo sapiens), Q96RU2; purified USP28, Ub-rhodamine cleavage fluorescence, 30 min; inhibition, % at 25 µM; actives 3% (n = 47,000)
USP8 block = inhibitors of human USP8 deubiquitinase; Ubiquitin carboxyl-terminal hydrolase 8 (Homo sapiens), P40818; purified USP8, Ub-rhodamine cleavage fluorescence, 30 min; inhibition, % at 20 µM; actives 4.2% (n = 47,000); AID 1645853, 2021
USP30 block = inhibitors of human USP30 deubiquitinase; Ubiquitin carboxyl-terminal hydrolase 30 (Homo sapiens), Q70CQ3; purified USP30, Ub-rhodamine cleavage fluorescence; inhibition, % at 25 µM; actives 5.3% (n = 47,000)
USP17 block = inhibitors of human USP17 deubiquitinase | inhibition, % at 50 µM | Ubiquitin carboxyl-terminal hydrolase 17-like protein 5 (Homo sapiens), A8MUK1 | purified USP17, Ub-rhodamine cleavage fluorescence, 3 h | actives 6.5% (n = 47,000)
Active calls of the source: *; i = inactive; . = not tested or not shown. The list is not random: actives were taken first. Their share in the collection is about 13%. Rule as the data show it: active = inhibition above about 30%; inactive = the rest.

SMILES | USP10 block | USP28 inh | USP8 block | USP30 block | USP17 block
O=C(CCc1cccnc1)N1CCCC2(CCCN2Cc2ccc(Cl)cc2)C1 (stereo not drawn) | -2 | -3 | -80 | 1 | -23
Cc1nc(SCC(=O)NC2CCCC2)c2oc3ccccc3c2n1 | -1 | 13 | 17 | 38* | 25
CSc1nnc(-c2ccc(C(C)(C)C)cc2)n1Cc1ccccc1 | 7 | 6 | 0 | 33* | 14
CC(C)=CCCC1(C)OC2=C(C(=O)c3cc(O)cc(O)c3C2=O)[C@H]2C=C(C)CC[C@H]21 (stereo partly drawn) | -5 | 18 | 16 | -16 | 86*
CN(C)C(=O)CSc1nnc(-c2cccc(Cl)c2)n1-c1ccc(Cl)c(C(F)(F)F)c1 | 3 | 11 | 1 | 47* | 68*
Cc1ccc(S(=O)(=O)N2CCCC(c3nn(C)c4nccnc34)C2)cc1 (stereo not drawn) | -2 | 3 | 26 | -11 | 13
COc1ccc(S(=O)(=O)N2CCC3(CC2)NC(=O)c2ccccc2N3)cc1 | 13 | -14 | -1 | -12 | 0
Cc1nn(C)c2sc(C(=O)N(Cc3ccccn3)Cc3ccccn3)cc12 | 0 | 5 | 9 | 9 | 2
Cc1ccc(C(=O)NC(C(=O)OCC(=O)c2cc(C)n(-c3ccc4c(c3)OCO4)c2C)C(C)C)cc1 (stereo not drawn) | 4 | 17 | 52* | -8 | 29
CC(=O)c1ccc(N2CCN(c3ncnc4c3c(-c3ccccc3)cn4-c3ccc(Br)cc3)CC2)cc1 | -1 | -3 | -1 | -19 | 6
COc1ccc(-c2noc(C3CC(=O)N(c4ccc(C)cc4)C3)n2)c(OC)c1 (stereo not drawn) | -9 | -2 | 10 | 0 | 8
CCOC(=O)c1cc2c(ccn2-c2ccc(F)cc2)n1CC(=O)Nc1ccc2c(c1)OCCO2 | 37* | 14 | 54* | 30 | 16
CC(CCc1ccccc1)NC(=O)c1cc(OCc2ccccc2)nc2ccccc12 (stereo not drawn) | 0 | -19 | -80 | -30 | -21
COc1ccc(-c2nc(Cn3nnc(C(=O)Nc4ccc(C)c(C)c4)c3N)c(C)o2)cc1 | 22 | -2 | 28 | 8 | 80*
CCOC(=O)Cc1cc(=O)oc2cc(O)ccc12 | -6 | -12 | -14 | -34 | -26
CC(NC(=O)COc1ccccc1)c1nc(-c2ccc(Cl)cc2)no1 (stereo not drawn) | 6 | 6 | 6 | 2 | 13
O=S1(=O)CCN(Cc2cccnc2)c2c(Oc3ccccc3F)nc(F)c(Cl)c21 | -1 | 2 | 15 | 12 | 13
COc1ccc(-c2nnc(SCC(=O)Nc3ccc(C)cc3)n2C2CCCCC2)cc1OC | -1 | 15 | 9 | 48* | 34*
CN(C(=O)c1cccc2cccnc12)c1nc2c(s1)CCc1occc1-2 | -1 | 25 | 64* | 25 | 69*
CC(=O)N1CCC(N(Cc2ccc3c(c2)CCO3)C2CC2)CC1 | 0 | -20 | -1 | -1 | -1
COc1ccc(NC(=O)C(=O)NCCN2CCN(C(=O)c3c(F)cccc3F)CC2)cc1 | 0 | 12 | 5 | 33* | 6
COC(=O)c1ccc(CSc2nnc(CNC(=O)COc3ccc(Cl)cc3)o2)o1 | 0 | -7 | -8 | -10 | -15
O=C1CC(C(=O)Nc2ccccc2)N=C(N2CCN(c3ccccc3F)CC2)N1 (stereo not drawn) | 6 | 18 | 24 | 33* | 2
Cn1c(COc2ccccc2Cl)nnc1SCc1cc(=O)c2ccccc2[nH]1 | 2 | 24 | 10 | -4 | -9
O=C(Nc1cccc2cccnc12)c1nnn(-c2ccccc2)n1 | 0 | 0 | -20 | 18 | 44*
CC(CNC(=O)c1ccccc1)NC(=O)c1ccccc1 (stereo not drawn) | 0 | 2 | 8 | -1 | 6
CCN(CC)c1ccc2ccc(C(=O)NCCN3CCOCC3)cn12 | -4 | . | -24 | . | -95
Nc1ccc(F)c(NS(=O)(=O)c2ccccc2)c1 | -2 | 41* | 72* | -74 | 58*
COc1cc(NC(=O)Cn2c(=O)n(-c3ccc(CC(=O)NCc4ccco4)cc3)c(=O)c3ccccc32)cc(OC)c1 | 23 | 9 | 22 | 9 | 4

Bioassay records: PubChem BioAssay, Buhrlage Lab, Dana-Farber Cancer Institute and Novartis Institutes for BioMedical Research (Cambridge, Mass)
